From PubChem BioAssay (EPA / NIEHS)
Activity calls are given as the source filed them. Rule for the calls: active = hit-call score of the fitted dose curve at least 0.9, where 1 is the maximum; inactive = score below 0.9.

What was measured:
[1] = APR_HepG2_P-H2AX_72hr: Apredica 72-hour HepG2 Assay for H2AX Phosphorylation (AID 2282916); settings: imaging, actives raise or lower the signal;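 note: phospho-histone H2A.x immunostain intensity per cell marking DNA damage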
Method in brief: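 Human hepatoma HepG2 cells are dosed across ten concentrations (0.39 to 200 uM, 0.5% v/v DMSO) and incubated 72 hr. Phospho-histone H2A.x is then detected by antibody staining alongside c-Jun and Hoechst, and quantified by automated fluorescence imaging.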

[2] = APR_HepG2_MitoMembPot_72hr: Apredica 72-hour HepG2 Assay for Mitochondrial Membrane Potential (AID 2282917); settings: imaging, actives raise or lower the signal
Method in brief: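 HepG2 cells dosed 72 hr with compound at 0.39–200 uM in duplicate, 0.5% v/v DMSO final. Mitochondria stained with 250 nM MitoTracker Red CMXRos for 30 min before formaldehyde fixation, imaged by high-content fluorescence; bidirectional fit versus DMSO.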

[3] = APR_HepG2_MitoticArrest_72hr: Apredica 72-hour HepG2 Assay for Mitotic Arrest (AID 2282918); settings: high-content imaging, actives raise or lower the signal
Method in brief: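 Read-out is phospho-histone H3 immunofluorescence with Hoechst nuclear segmentation, imaged at 20x. Human HepG2 liver cells received ten concentrations (0.39–200 uM, final DMSO 0.5% v/v) for 72 hr before fixation. Gain or loss of signal was fitted relative to DMSO.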

[4] = APR_HepG2_MicrotubuleCSK_72hr: Apredica 72-hour HepG2 Assay for Microtubule CSK Stabilty (AID 2282919); settings: HepG2 microtubule cytoskeleton, high-content imaging, actives raise or lower the signal
Method in brief: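 HepG2, 72 hr cmpd exposure, 0.39–200 uM (10 pts, duplicate), 0.5% DMSO. 3.7% formaldehyde fix, 0.5% Triton perm, anti-alpha-tubulin/Cy5 plus Hoechst. HCS fluorescence intensity; bidirectional fit vs DMSO baseline; taxol as positive control.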

[5] = APR_HepG2_P-H2AX_24hr: Apredica 24-hour HepG2 Assay for H2AX Phosphorylation (AID 2282920); settings: high-content imaging, actives raise or lower the signal
Method in brief: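 HepG2, 24 hr, cpd 0.39–200 uM (10 conc, duplicate), DMSO 0.5% v/v final. Fix 3.7% formaldehyde, Triton X-100 permeabilize, anti-phospho-H2A.x 1:200 + Hoechst 2 ug/mL. Imaged, bidirectional fit vs DMSO.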

[6] = APR_HepG2_StressKinase_72hr: Apredica 72-hour HepG2 Assay for Stress Kinase (AID 2282921); settings: HepG2 stress kinase (phospho-c-Jun) imaging, actives raise or lower the signal
Method in brief: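 After a 72 h compound treatment spanning 0.39 to 200 uM, formaldehyde-fixed cells are labelled for phosphorylated c-Jun and nuclei, imaged by automated fluorescence microscopy, and activity is fitted in both directions relative to DMSO controls.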

[7] = APR_HepG2_StressKinase_24hr: Apredica 24-hour HepG2 Assay for Stress Kinase (AID 2282922); settings: HepG2 stress kinase (phospho-c-Jun) imaging, actives raise or lower the signal
Method in brief: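 Read-out: phospho-c-Jun immunofluorescence (Cy3 secondary) quantified by high-content imaging at 20x, nuclei defined by Hoechst 33342. Human HepG2 liver cells dosed 24 hr, 0.39–200 uM, DMSO 0.5% v/v; gain or loss of signal fitted relative to DMSO.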

[8] = APR_HepG2_p53Act_72hr: Apredica 72-hour HepG2 Assay for p53 Activation (AID 2282923); settings: high-content imaging, actives raise or lower the signal;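 note: average cellular p53 protein immunofluorescence intensity in HepG2 cells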
Method in brief: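 Imaging-based endpoint: after 72 hr compound exposure (up to 200 uM, 0.5% DMSO), fixed and permeabilized monolayers were labelled with anti-p53 antibody and imaged; signal change in either direction was fitted relative to DMSO controls.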

[9] = APR_HepG2_MitoMass_72hr: Apredica 72-hour HepG2 Assay for Mitochondrial Mass (AID 2282924); settings: high-content imaging, actives raise or lower the signal;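 note: MitoTracker Red CMXRos stain intensity per cell imaged as mitochondrial mass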
Method in brief: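 Read-out: MitoTracker Red fluorescence intensity from automated imaging (20x, six fields per well) in human HepG2 liver cells. Dosing ran 72 hr, 0.39–200 uM, 0.5% DMSO; bidirectional curve fitting versus DMSO baseline.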

[10] = APR_HepG2_NuclearSize_72hr: Apredica 72-hour HepG2 Assay for Nuclear Size (AID 2282925); settings: high-content imaging, actives raise or lower the signal
Method in brief: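 Read-out: nuclear diameter from Hoechst 33342 images (ArrayScan, 20x, six fields/well), via cell-cycle image analysis. HepG2 were dosed 0.39–200 uM for 72 hr in 0.5% DMSO. Bidirectional fit relative to DMSO.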

[11] = ATG_CRE_CIS: Attagene CIS-FACTORIAL HepG2 Assay for human cAMP Responsive Element (CRE) binding protein 3 (AID 2282926); settings: HepG2 CRE cis-reporter, Attagene multiplexed mRNA; actives raise or lower the signal
Method in brief: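 Assay format: transient reporter transfection of HepG2, 24 h treatment, total RNA isolation with DNase I step. Reporter abundance read by fluorescence after PCR and capillary separation; DMSO-normalised gain or loss fitting.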

[12] = target: CCAAT/enhancer-binding protein beta (Homo sapiens) (UniProt P17676); assay: ATG_C_EBP_CIS: Attagene CIS-FACTORIAL HepG2 Assay for human CCAAT/Enhancer Binding Protein (C/EBP) beta (AID 2282927); settings: HepG2 Attagene cis-factorial transcription factor reporter; actives raise or lower the signal
Method in brief: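 Transiently transfected HepG2 (MRTU library, endogenous TF-driven promoters); 24 h dosing; total RNA → oligo(dT) RT → PCR → 6-FAM primer extension → HpaI digest → CE; fit bidirectionally vs DMSO.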

[13] = ATG_CMV_CIS: Attagene CIS-FACTORIAL HepG2 Assay for human CMV (Internal Marker) (AID 2282928); settings: HepG2 CMV promoter reporter, transcription factor profiling; actives raise or lower the signal;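 note: endpoint acts as a background internal control marker rather than a target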
Method in brief: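 Fluorescence intensity of RT-PCR-derived reporter fragments, resolved by capillary electrophoresis, gives the signal. HepG2 liver cells bearing transfected cis-element reporters were treated 24 h; activity in either direction was fit relative to DMSO-treated controls.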

[14] = ATG_DR4_LXR_CIS: Attagene CIS-FACTORIAL HepG2 Assay for human Liver X Receptor (LXR), DR4 submotif (AID 2282929); settings: HepG2 Attagene DR4 cis-reporter, mRNA transcription; actives raise or lower the signal
Method in brief: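 Measures endogenous transcription factor activity via a DR4-driven reporter transcript in human HepG2 cells. Compounds incubated 24 h; mRNA quantified by RT-PCR and capillary electrophoresis, analysed as gain or loss of signal versus DMSO.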

[15] = target: Aryl hydrocarbon receptor (Homo sapiens) (UniProt P35869); assay: ATG_Ahr_CIS: Attagene CIS-FACTORIAL HepG2 Assay for human Aryl Hydrocarbon Receptor (Ahr) (AID 2282930); settings: HepG2 AhR cis-factorial reporter transcription; actives raise or lower the signal
Method in brief: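 Read-out: reporter mRNA quantified by RT-PCR with fluorescent primer extension and capillary electrophoresis. Human HepG2 liver cells carried transfected cis-promoter reporter units and were exposed to chemical for 24 h; gain or loss fitted relative to DMSO.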

[16] = ATG_AP_2_CIS: Attagene CIS-FACTORIAL HepG2 Assay for human Activator Protein 2 (AP-2) (AID 2282932); settings: HepG2 AP-2 cis-reporter, Attagene transcription factor profiling; actives raise or lower the signal
Method in brief: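 Liver-derived HepG2 line, cis-reporter system measuring endogenous factors; 24 h dosing; reporter mRNA detected by fluorescent RT-PCR and capillary electrophoresis.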

[17] = ATG_BRE_CIS: Attagene CIS-FACTORIAL HepG2 Assay for human Bone Morphogenetic Protein (BMP) Response Element (BRE) (AID 2282933); settings: HepG2 BMP response element reporter, Attagene transcription factor profiling; actives raise or lower the signal
Method in brief: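 Endogenous transcription factor activity at a BMP response element was monitored in transfected HepG2 cells 24 h after dosing. Fluorescent RT-PCR products were resolved by capillary electrophoresis, and activity was fitted in both directions versus DMSO.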

[18] = target: Retinoic acid receptor alpha (Homo sapiens) (UniProt P10276); assay: ATG_DR5_RAR_CIS: Attagene CIS-FACTORIAL HepG2 Assay for human Retinoic Acid Receptor Alpha (RARE), DR5 submotif (AID 2282934); settings: HepG2 Attagene cis-factorial RARE DR5 reporter, mRNA; actives raise or lower the signal;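 for AC50: reporter responds to endogenous RAR alpha beta and gamma in HepG2 not RARA alone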
Method in brief: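 Read-out: DR5-driven reporter transcript measured by RT-PCR, 6-FAM primer extension, HpaI digest and capillary electrophoresis. Human HepG2 liver cells carry transiently transfected cis-element reporter constructs; dosing lasts 24 h. Gain or loss of signal fitted against DMSO baseline.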

[19] = target: Transcription factor E2F1 (Homo sapiens) (UniProt Q01094); assay: ATG_E2F_CIS: Attagene CIS-FACTORIAL HepG2 Assay for human E2F Transcription Factor 1 (AID 2282935); settings: HepG2 Attagene cis-reporter, E2F reporter RNA transcripts; actives raise or lower the signal
Method in brief: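 Liver-derived HepG2 cells expressing transfected promoter-driven reporter units received test chemical for 24 hours. Signal gains or losses were fitted bidirectionally against DMSO.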

[20] = ATG_AP_1_CIS: Attagene CIS-FACTORIAL HepG2 Assay for human Activator Protein 1 (AP-1) (AID 2282931); settings: HepG2 Attagene cis-factorial AP-1 reporter mRNA; actives raise or lower the signal
Method in brief: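 Bidirectional concentration-response fitting against DMSO controls. Underlying signal: reporter mRNA from cis-promoter constructs in transiently transfected HepG2, measured after 24 h by RT-PCR and capillary electrophoresis.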

Measured: AC50

Chain of Retinoic acid receptor alpha (Homo sapiens) (P10276 whole entry, looked up): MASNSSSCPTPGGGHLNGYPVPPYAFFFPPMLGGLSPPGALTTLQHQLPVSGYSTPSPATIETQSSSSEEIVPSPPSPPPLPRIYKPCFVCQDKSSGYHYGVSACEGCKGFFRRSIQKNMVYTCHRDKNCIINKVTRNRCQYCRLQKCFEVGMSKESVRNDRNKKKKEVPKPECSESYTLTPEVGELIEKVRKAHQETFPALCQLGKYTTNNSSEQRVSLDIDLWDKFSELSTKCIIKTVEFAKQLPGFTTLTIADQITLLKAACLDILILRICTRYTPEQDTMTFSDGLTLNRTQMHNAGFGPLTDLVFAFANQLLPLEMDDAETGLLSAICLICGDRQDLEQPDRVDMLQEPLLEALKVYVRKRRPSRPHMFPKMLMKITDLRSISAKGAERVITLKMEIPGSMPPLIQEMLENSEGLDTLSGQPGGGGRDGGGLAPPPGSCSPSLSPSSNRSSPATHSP
Chain of Transcription factor E2F1 (Homo sapiens) (Q01094 whole entry, looked up): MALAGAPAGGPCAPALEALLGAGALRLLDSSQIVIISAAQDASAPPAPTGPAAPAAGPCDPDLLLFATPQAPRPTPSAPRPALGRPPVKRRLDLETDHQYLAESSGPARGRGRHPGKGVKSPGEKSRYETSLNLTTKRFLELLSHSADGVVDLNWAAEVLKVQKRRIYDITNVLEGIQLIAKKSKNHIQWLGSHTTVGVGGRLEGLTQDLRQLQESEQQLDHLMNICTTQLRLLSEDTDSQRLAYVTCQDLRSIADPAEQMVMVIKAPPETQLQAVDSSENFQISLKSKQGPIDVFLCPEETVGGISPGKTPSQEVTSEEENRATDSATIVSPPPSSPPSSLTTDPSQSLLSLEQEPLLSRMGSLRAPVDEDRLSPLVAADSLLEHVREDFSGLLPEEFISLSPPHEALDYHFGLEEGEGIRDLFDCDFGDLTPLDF
Chain of Aryl hydrocarbon receptor (Homo sapiens) (P35869 whole entry, looked up): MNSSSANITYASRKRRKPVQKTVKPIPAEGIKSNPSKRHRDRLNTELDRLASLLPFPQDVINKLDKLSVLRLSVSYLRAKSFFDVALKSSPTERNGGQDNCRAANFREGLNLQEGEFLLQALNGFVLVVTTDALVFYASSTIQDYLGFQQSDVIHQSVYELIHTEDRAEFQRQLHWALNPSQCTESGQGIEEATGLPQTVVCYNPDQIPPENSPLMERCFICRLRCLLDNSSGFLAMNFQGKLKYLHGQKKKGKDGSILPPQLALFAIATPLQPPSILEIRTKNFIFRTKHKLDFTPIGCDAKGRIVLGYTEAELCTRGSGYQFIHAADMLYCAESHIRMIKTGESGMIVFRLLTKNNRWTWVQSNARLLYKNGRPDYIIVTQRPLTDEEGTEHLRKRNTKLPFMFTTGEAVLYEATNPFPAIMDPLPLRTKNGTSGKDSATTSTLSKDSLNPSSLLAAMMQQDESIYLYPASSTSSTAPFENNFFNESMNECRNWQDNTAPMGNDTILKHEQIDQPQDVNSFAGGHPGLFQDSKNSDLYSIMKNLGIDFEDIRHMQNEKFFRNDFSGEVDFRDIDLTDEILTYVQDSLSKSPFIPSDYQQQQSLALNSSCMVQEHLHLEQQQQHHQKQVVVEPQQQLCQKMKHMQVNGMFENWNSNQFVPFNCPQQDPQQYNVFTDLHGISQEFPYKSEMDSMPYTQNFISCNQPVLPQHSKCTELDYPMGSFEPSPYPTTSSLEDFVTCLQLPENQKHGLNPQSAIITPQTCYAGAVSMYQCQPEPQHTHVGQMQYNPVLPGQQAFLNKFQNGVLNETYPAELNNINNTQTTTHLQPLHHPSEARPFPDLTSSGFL
Chain of CCAAT/enhancer-binding protein beta (Homo sapiens) (P17676 whole entry, looked up): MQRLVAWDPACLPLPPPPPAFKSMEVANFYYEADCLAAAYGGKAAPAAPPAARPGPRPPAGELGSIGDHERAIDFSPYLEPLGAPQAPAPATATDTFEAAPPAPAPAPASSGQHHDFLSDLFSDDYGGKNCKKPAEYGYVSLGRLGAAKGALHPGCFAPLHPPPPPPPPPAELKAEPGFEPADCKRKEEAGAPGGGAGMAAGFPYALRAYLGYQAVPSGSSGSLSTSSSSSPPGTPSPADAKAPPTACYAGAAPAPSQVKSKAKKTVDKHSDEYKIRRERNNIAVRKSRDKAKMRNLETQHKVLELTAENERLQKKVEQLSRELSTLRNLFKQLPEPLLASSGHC

CCCCN(CC)c1c([N+](=O)[O-])cc(C(F)(F)F)cc1[N+](=O)[O-]
inactive: [1] | [2] | [3] | [4] | [5] | [6] | [7] | [8] | [9] | [10] | [11] | [12] | [13] | [14] | [15] | [16] | [17] | [19]
active: [18] 20.1 µM

Cc1nn(-c2cc(NS(C)(=O)=O)c(Cl)cc2Cl)c(=O)n1C(F)F
inactive: [1] | [2] | [3] | [4] | [5] | [6] | [7] | [8] | [9] | [10] | [11] | [12] | [13] | [14] | [15] | [16] | [17] | [19]

CCc1cnc(C2=NC(C)(C(C)C)C(=O)N2)c(C(=O)O)c1 (stereo unspecified)
inactive: [1] | [2] | [3] | [4] | [5] | [6] | [7] | [9] | [10] | [11] | [12] | [13] | [14] | [15] | [20] | [17] | [18] | [19]

CCOC(=O)CC(SP(=O)(OC)OC)C(=O)OCC (stereo unspecified)
inactive: [1] | [2] | [3] | [4] | [5] | [6] | [7] | [8] | [9] | [10] | [11] | [12] | [13] | [14] | [15] | [16] | [17] | [18] | [19]

C=C(C)[C@H]1Cc2c(ccc3c2O[C@@H]2COc4cc(OC)c(OC)cc4[C@@H]2C3=O)O1
active: [1] 1.62 µM | [2] 15.7 µM | [3] 1.15 µM | [5] 12.2 µM | [6] 4.05 µM | [11] 0.0337 µM | [12] 0.0249 µM | [13] 0.0033 µM | [17] 0.0104 µM | [18] 0.0229 µM
inactive: [4] | [7] | [9] | [10] | [14] | [15] | [16] | [19]

CCOP(=S)(Oc1cnc(C(C)(C)C)nc1)OC(C)C (stereo unspecified)
inactive: [1] | [2] | [3] | [5] | [6] | [7] | [8] | [9] | [10] | [11] | [15] | [16] | [19]
active: [4] 66.5 µM | [12] 2.22 µM | [13] 50 µM | [14] 12.9 µM | [20] 62.2 µM | [17] 50 µM | [18] 12 µM

CCOP(=O)(NC(C)C)Oc1ccc(SC)c(C)c1 (stereo unspecified)
active: [2] 50.5 µM | [18] 14.2 µM
inactive: [1] | [3] | [4] | [5] | [6] | [7] | [8] | [9] | [10] | [11] | [12] | [13] | [14] | [15] | [16] | [17] | [19]

CNC(=O)ON=C(SC)C(=O)N(C)C
inactive: [1] | [2] | [3] | [4] | [5] | [6] | [7] | [8] | [10] | [12] | [13] | [14] | [15] | [16] | [17] | [18] | [19]
active: [9] 87.8 µM | [11] 17.4 µM | [20] 50 µM
